Results as given in PubChem BioAssay AID588726 (The Scripps Research Institute Molecular Screening Center, 2011).
About 8,200 (2.3%) of roughly 360,000 compounds were called active. Only a selection was taken, and actives are over-represented in it overall. Unmarked numbers belong to inactive results. Cut-off read from the data, not from the text of the source: active = inhibition above about 27%; inactive = the rest.

The compounds below were run against Fructose-bisphosphate aldolase (Mycobacterium tuberculosis (strain ATCC 25618 / H37Rv)) (UniProt P9WQA3) (assay: M. tuberculosis aldolase activity blockers – biochemical, fluorescence, strain H37Rv, primary screen (AID 588726;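 note: 0% = vehicle and 100% = reference inhibitor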)). Details: purified M. tuberculosis FBA, fluorescence read-out, at 1 µM, hits give high values.
Sequence of Fructose-bisphosphate aldolase (Mycobacterium tuberculosis (strain ATCC 25618 / H37Rv)) (P9WQA3 whole entry, looked up): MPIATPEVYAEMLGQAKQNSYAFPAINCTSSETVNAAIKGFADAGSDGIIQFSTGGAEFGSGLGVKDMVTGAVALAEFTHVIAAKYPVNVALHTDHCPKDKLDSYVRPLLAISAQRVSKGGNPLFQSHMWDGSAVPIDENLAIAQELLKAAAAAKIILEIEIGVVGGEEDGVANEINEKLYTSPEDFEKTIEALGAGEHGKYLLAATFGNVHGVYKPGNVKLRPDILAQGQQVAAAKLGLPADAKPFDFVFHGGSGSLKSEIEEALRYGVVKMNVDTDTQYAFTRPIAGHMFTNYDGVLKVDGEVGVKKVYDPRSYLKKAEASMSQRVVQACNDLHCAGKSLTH

Row | SMILES | inhibition
1 | CS(=O)(=O)Nc1ccc(C(=O)N2CCCC2)cc1 | 4.14%
2 | N=c1ccn(CC(=O)NC(N)=O)c2ccccc12 | 0%
3 | CC(C)(C)c1cc2cccnc2n1Cc1cccc(F)c1 | 3.01%
4 | Cc1cc(C(=O)OCC(=O)NCc2ccco2)c(C)n1-c1ccccc1 | -0.83%
5 | COc1ccc2[nH]c3ccc(OC)cc3c2c1 | 28.3% (active)
6 | Cc1ccccc1Nc1c(-c2ccccc2)nc2ncccn12 | 2.19%
7 | C/C(N)=C(/C#N)C(=O)COC(=O)c1cc(-c2ccc(C)cc2)nc2ccccc12 | 0.39%
8 | O=c1oc2c(CN3CCCCC3)c(O)ccc2c2c1CCCCC2 | 502% [above what the read-out allows, likely interference] (active)
9 | O=C(COc1ccccc1Cl)Nn1cnnc1 | 0.49%
10 | COc1ccc(-n2cc(CNC3CCOCC3)c(-c3cccc(F)c3)n2)cc1 | 50.5% (active)
11 | N#Cc1cccc(NC(=O)CCC2CCCC2)c1 | -3.71%
12 | C=CCSc1nc(N)cc(=O)[nH]1 | 3.86%
13 | Cc1ccc(-c2nc3ccccc3[nH]2)cc1N | 176% (active)
14 | COCCCNC(=O)/C(C#N)=C/c1c(N2CCCCCC2)nc2ccccn2c1=O | 74.5% (active)
15 | O=C(CCN1CCCCC1)Nc1ccc(F)c(F)c1 | -0.67%
16 | OC(COCCC12CC3CC(CC(C3)C1)C2)CN1CCCCC1 (configuration not stated) | -2.2%
17 | N#CCSc1nn(-c2ccc(F)cc2)c(=S)s1 | 2.99%
18 | CCCC1NC(=S)NC(C)=C1C(C)=O (configuration not stated) | 2.16%
19 | CCC(Cc1ccccc1)NC(=O)C1CCCCC1 (configuration not stated) | -3.87%
20 | COC(=O)c1ccccc1NC(=O)CSc1ccccn1 | 1.02%
21 | COc1ccc2c(c1)N(C)/C(=C1/SC(=S)N(NC(C)=O)C1=O)S2 | -4.56%
22 | CCOC1CS(=O)(=O)CC1OCC (configuration not stated) | -0.21%
23 | CCCc1cc(=O)[nH]c(SCC(=O)N2CCN(S(=O)(=O)c3ccc(C)cc3C)CC2)n1 | -1.1%

Row | SMILES | inhibition
24 | O=C(O)c1ccccc1-c1cccc2nncn12 | 4.68%
25 | COC(=O)c1ccc([C@@H](O)[C@H](C)C(=O)CC(=O)OC(C)(C)C)cc1 | 0.55%
26 | C=CCOc1c2ccc(C(=O)N(CC)c3ccc(OC)cc3)cc2nn1C | 17.6%
27 | NC(=O)CC[C@@H]1NC(=O)[C@@H]2CCCN2C(=O)c2cc([N+](=O)[O-])cc(F)c2NCCC[C@@H](C(N)=O)NC1=O | -3.88%
28 | O=C(Nc1ccc2nccnc2c1)c1ccco1 | 50.1% (active)
29 | CCCNC(=O)N1CCC(c2ccc3c(c2)OCO3)CC1 | 0.5%
30 | CCOC(=O)C1CCN(C(=O)/C=C/c2cc(OC)c(OC)c(OC)c2)CC1 | 6.09%
31 | COC(=O)[C@]1(Cc2ccccc2)N[C@H](CN(C)S(=O)(=O)c2ccc(OC(F)(F)F)cc2)[C@@H]2C(=O)N(C)C(=O)[C@@H]21 | 0.06%
32 | CCC1Oc2ccccc2N(CC(=O)NCCCN2CCN(CC)CC2)C1=O (configuration not stated) | -0.48%
33 | CC(C)C(NS(=O)(=O)c1cccs1)C(=O)Nc1nc(C(C)(C)C)cs1 (configuration not stated) | 2.98%
34 | CC1(C)Oc2ccc3ccc(=O)oc3c2/C(=C/NCCO)C1=O | 2.48%
35 | CCOCCCNC(=O)c1c[nH]c2cc(C)ccc2c1=O | 4.52%
36 | CCN(C(=O)c1cc([N+](=O)[O-])ccc1NCc1cccnc1)c1ccccc1 | 2.57%
37 | O=C1CC(c2cccc(Br)c2)C2=C(CCCC2=O)N1 (configuration not stated) | 11.8%
38 | CC(=O)N1CCC(C(=O)Nc2nc(-c3ccccc3)ns2)CC1 | -0.01%
39 | Cc1ccc(C2Nc3ccccc3C(=O)N2CCN2CCNC2=O)cc1 (configuration not stated) | 95.6% (active)
40 | Cc1ccc(OCC(=O)c2cc(C)n(Cc3ccco3)c2C)c([N+](=O)[O-])n1 | -5.32%
41 | COc1ccc(C2CC(c3cccs3)=NN2C(=O)CSc2nnc(N)s2)cc1OC (configuration not stated) | 3.05%
42 | COCCNC(=O)c1onc(CSc2cccc(C)c2)c1C(=O)O | 1.01%
43 | COc1ccc(CCNC(=O)CCC(=O)NC2CCCCC2)cc1OC | 0.12%
44 | COC(=O)c1cc2n(n1)CCCNC2=O | 3.15%
45 | O=C(NCCN1CCN(Cc2ccccc2)CC1)c1cc2c(=O)[nH]c3ccccc3c2s1 | 47.8% (active)
46 | Cc1cc(C(=O)NNC(=O)c2cccc(S(=O)(=O)N3CCOCC3)c2)c2ccccc2n1 | -2.38%

Row | SMILES | inhibition
47 | CN(CC(=O)Nc1ccc(F)cc1)CC(=O)N1CCCCC1 | -1.7%
48 | COc1ccc(-c2cc(=O)oc3cc(OCC(=O)N[C@@H](Cc4c[nH]c5ccccc45)C(=O)O)ccc23)cc1 | 6.63%
49 | Cc1ccc(S(=O)(=O)N(C)CC(=O)OCC(=O)N2CC(=O)Nc3ccccc32)cc1 | 0.54%
50 | O=C(O[C@H]1[C@H](Cc2ccccc2)NS(=O)(=O)[C@H]2C[C@@H]3C=C[C@]12O3)c1ccc([N+](=O)[O-])cc1 | 1.68%
51 | CC(C)C1Nc2c(C(=O)O)cccc2C(Nc2ccccc2C(=O)O)C1(C)C (configuration not stated) | 107% (active)
52 | CC(C)(C)N1CC(c2nc3ccccc3n2Cc2ccc(F)cc2)CC1=O (configuration not stated) | -9.37%
53 | CCCN(C(=O)CSc1nnnn1C)c1c(N)n(Cc2ccccc2)c(=O)[nH]c1=O | 9.36%
54 | CCSc1nc2sc3c(c2c(=O)n1-c1ccc(C)cc1)CCN(C)C3 | 0.45%
55 | CC1CN(/C=C/C(=O)C(F)(F)F)CC(C)O1 (configuration not stated) | -2.87%
56 | CN(CCOc1ccccc1)C(=O)c1cc(COc2c(F)cccc2F)on1 | -3.64%
57 | COC(=O)c1ccc2nc(-c3cccc(Br)c3)c(Cc3ccc(OC)cc3C)n2c1 | 2.37%
58 | CCNC(=O)CC1C(=O)N(c2ccc(F)cc2)C(=O)N1Cc1cccs1 (configuration not stated) | -3.21%
59 | Cc1cccc(NC(=O)Cc2ccc(Br)cc2)n1 | -1.42%
60 | CC(=O)N1N=C(c2ccncc2)OC1(Cc1ccccc1)Cc1ccccc1 | 46.8% (active)
61 | COc1ccccc1OCC(=O)OCc1cc(-c2ccco2)on1 | 2.93%
62 | CC(C)c1ccc(/C=C/C(=O)NCCCN2CCOCC2)cc1 | 0.72%
63 | Cn1nnnc1-c1cc(Cl)cc(Cl)c1 | -1.41%
64 | NS(=O)(=O)c1ccc(N2C(=O)C3C4CC(C(Br)C4Br)C3C2=O)cc1 (configuration not stated) | 2.97%
65 | Cc1ccc(-c2nc3ccccc3[nH]c2=O)cc1 | 76.5% (active)
66 | CC1(C(=O)Nc2cccc3c2CCCC3)CCN1C(=O)CCc1ccc(Cl)cc1Cl (configuration not stated) | 0%
67 | C=CCSc1nnc2c(n1)-c1cccc3cccc-2c13 | -1.23%
68 | CC1=C(C(=O)N(C(C)C)C(C)C)CC(CC(=O)NCCCCc2ccccc2)C(=O)N1CCC1=CCCCC1 (configuration not stated) | -1.08%
69 | CC(=O)N1CCSc2ccc(S(=O)(=O)N3CCC(C)CC3)cc21 | 3.62%

Row | SMILES | inhibition
70 | CCc1cccc(C)c1NC(=O)COC(=O)Cc1ccsc1 | 4.93%
71 | COCc1c(C(=O)OCc2c(C)noc2C)oc2ccccc12 | 5.69%
72 | COc1ccc(N(CC(=O)NC2CCCCC2)C(=O)CNC(=O)c2ccco2)c(OC)c1 | 3.44%
73 | CCCCCn1c(=O)[nH]c2cc(C(=O)NCCCN3CCCCC3C)ccc2c1=O (configuration not stated) | 114% (active)
74 | CC(C)CNC(=O)/C=C/C(=O)O | 10.5%
75 | CN(CCc1ccccn1)S(=O)(=O)c1ccc2c3c(cccc13)C(=O)N2 | 50.8% (active)
76 | Cc1cn(C2OC[C@@H](O)[C@@H]2CO)c(=O)[nH]c1=O (some centres not stated) | 0.66%
77 | FC(F)(F)c1ccccc1Cc1c(-c2ccccc2)nc2c3ccccc3ccn12 | 5.62%
78 | CC(=O)Nc1cccc(Nc2ccc(C#N)cc2)c1 | 0.34%
79 | Cc1cccc(NC(=O)c2sc3nc(N4CCOCC4)c4c(c3c2N)CCCC4)c1 | 39.1% (active)
80 | O=c1[nH]oc(O)c1-c1ncc(C(F)(F)F)cc1Cl | 0.86%
81 | Cc1ccc(Cn2c(=N)c(S(=O)(=O)c3ccc(C)cc3)cc3c(=O)n4ccccc4nc32)cc1 | 3.69%
82 | CCCCC(=O)Nc1ccc2c(c1)C(=O)NC2=O | 42.1% (active)
83 | CCOC(=O)c1[nH]c2ccc(C)cc2c1N=C(C)N(C)C | 1.43%
84 | OC(Cn1c2ccccc2c2ccccc21)C[n+]1ccccc1 (configuration not stated) | -1.64%
85 | CC(=O)Nc1ccc(Oc2ccc3c(c2)C(=O)NC3=O)cc1 | 2.21%
86 | CCOC(=O)COc1cc(OCC(=O)OCC)c2c(=O)cc(-c3ccccc3)oc2c1 | 39.2% (active)
87 | O=C(Nc1ncc2c(n1)CC(c1ccco1)CC2=O)c1ccc(Cl)cc1 (configuration not stated) | -1.48%
88 | CC(=O)c1cc2c(cc1NC(=O)CN1CCCCCC1)OCO2 | 0.04%
89 | Cc1nc2ccc(NC(=O)N3CCC(c4ccccc4)C3)cc2nc1C (configuration not stated) | 72.4% (active)
90 | O=c1[nH]cccc1-c1nc2ccccc2n1Cc1ccc(Cl)cc1 | 187% (active)
91 | COc1ccc(NC(=O)CN(C)C(=O)c2cc(C)oc2C)cc1 | 0.68%
92 | CC(NC(=O)COc1ccc(-c2ccccc2)cc1)C1CCCO1 (configuration not stated) | 0.11%
